# TDP1 cell noCPT: qHTS for Inhibitors of human tyrosyl-DNA phosphodiesterase 1 (TDP1): qHTS in cells in absence of CPT; DT40 Tdp1-/- hTDP1 cells, no CPT, ATP luminescence, 48 h; Potency, µM (titrated, usually from 46.2 µM), for inactives: at the top dose activity change, negative = growth inhibition, actives largely listed as inhibitors; hit rate 15% among 420,000; further: potency means the concentration at half of the fitted maximal effect; nearly all actives have a fitted effect of over 55% in size
#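 Stably hTDP1-transfected Tdp1-null chicken DT40 cells were treated with library compounds minus camptothecin and grown for at least 48 hr at 37 °C, after which cellular ATP was quantified by luminescence.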
# IL1B secr inh: blocks inflammasome-driven IL-1 beta release. THP-1 LPS/ATP IL-1B secretion, AlphaLISA, 16 h; active compounds read low. activity change, % at 57.5 µM. hit rate 4.7% among 360,000; in the data active means activity change below about -50%; inconclusive means mostly about -30% to -49%
#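 THP-1 cells pretreated 1 hr with compounds (up to 57.5 uM final), then stimulated with LPS (250 ng/mL final) plus ATP (1.25 mM final); secreted IL-1B measured by AlphaLISA after 16 hr, decreased signal indicating inhibition.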
# HT1080 IDH1KD tx: kills HT-1080 cells with IDH1 knockdown; hit rate 2% among 360,000; Potency, µM (top dose mostly 46.1 µM), for the others: at the highest dose activity, negative = toxicity, most hits filed as cytotoxic; HT-1080 IDH1 knockdown viability, ATP luminescence, 48 h;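 further: potency means the concentration at half of the fitted maximal effect; 0% = DMSO wells and -100% = cell-free medium wells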
#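 In this qHTS, HT-1080 cells depleted of IDH1 are exposed for 48 h at 37 °C to compound titrations. Toxicity is scored from CellTiter-Glo luminescence, with DMSO as full viability and medium alone as none.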
# DT40 TDP1 CPT: growth inhibition of DT40 Tdp1-/-;hTDP1 cells with camptothecin (screen for TDP1 inhibitors). Potency, µM (highest dose often 46.2 µM), for the others: top-dose activity change, negative = growth inhibition, hits mostly inhibitors. chicken DT40 Tdp1-/-;hTDP1 cells + 20 nM CPT, ATP luminescence, 48 h. hit rate 12% among 420,000. AID 686979; further: potency means the concentration at half of the fitted maximal effect; nearly all actives have a fitted effect of over 55% in size
#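 Chicken DT40 Tdp1-/- cells stably complemented with human TDP1 were seeded at 400 cells/well in medium containing 20 nM camptothecin, exposed to pin-transferred compounds, and grown at 37 °C for at least 48 hr. Viability was read as ATP luminescence.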
# HT1080-NT tox: kills 2HG-producing HT-1080-NT fibrosarcoma cells. AID 686970. HT-1080-NT fibrosarcoma viability, CellTiter-Glo ATP luminescence, 48 h. hit rate 1.6% among 360,000. Potency, µM (top dose mostly 46.1 µM), without a hit: at the highest dose activity, negative = less viability, actives largely listed as cytotoxic;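 further: NT is the 2HG producing partner of a matched IDH1 knockdown line; potency means the concentration at half of the fitted maximal effect; 0% = DMSO-treated cells and -100% = media-only wells without cells; nearly all actives have a fitted effect of over 55% in size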
#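 Fibrosarcoma NT cells, 750 per well in 5% FBS RPMI, were exposed to compound for 48 hours. Viability: CellTiter-Glo luminescence.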
# * marks the source's active call; other numbers are inactive results; ? = inconclusive; · = no result given. Compounds with a hit are over-represented: about 19% of the library has one in this group of screens. Unless noted, the call rests on the fitted dose curve; in most records, active means well fitted curve in the direction sought with a large enough effect; inconclusive means small, poorly fitted or top-dose-only effect, or another doubt; inactive means no such curve, though single readings can be large; an effect the other way counts as inactive or inconclusive. Unless noted, on the % scale 0 is the no-effect control and ±100 the full control effect.
SMILES,TDP1 cell noCPT,IL1B secr inh,HT1080 IDH1KD tx,DT40 TDP1 CPT,HT1080-NT tox
COc1ccccc1CNC(=O)C(C)Sc1ccc(C)cc1 (stereo unspecified),26µM*,0,3%,-3%,-3%
O=C(O)CN1C(=O)NC2(CCc3ccccc32)C1=O (stereo unspecified),-14%,10,8%,11%,13%
Cc1[nH]c2c(C)cccc2c(=O)c1Br,?,14,2%,?,5%
O=C(/C=C/c1ccc([N+](=O)[O-])s1)N1CCCC1,10µM*,7,-19%,21µM*,?
O=C(OCC(=O)N1CCCC1=O)c1ccc(O)cc1O,-20%,-8,6%,3%,1%
Cc1ccc(-n2c(=O)[nH]c3c(C(N)=O)nc(-c4ccc(C)o4)nc32)cc1,13µM*,14,?,9.2µM*,-20%
CC(C)[C@H](NC(=O)c1ccccc1)C(=O)NCCc1ccccc1,?,1,19%,-18%,-13%
CCN(c1ccccc1)S(=O)(=O)c1cccc(C(=O)OCC(=O)c2c(N)n(C)c(=O)n(C)c2=O)c1,18µM*,0,0%,?,-6%
CCOc1ccc2[nH]c(=O)c(CN(CCO)C(=O)CC)cc2c1,2%,8,6%,-6%,5%
NS(=O)(=O)c1cccc(NC(=O)Nc2ccc(Cl)cc2)c1,-21%,?,-7%,-27%,1%
C=Cc1ccc(Cn2c(C)c(C(=O)NCc3ccc4c(c3)OCCO4)sc2=O)cc1,10µM*,-5,-14%,?,-8%
O=C1CCCC/C=C\C[C@H](CC(=O)N(CCO)Cc2ccccc2)C(=O)N[C@@H](Cc2ccccc2)CO1,?,-19,5%,?,10%
COc1ccc(CC(=O)Nc2ccc(-c3nc4cc(C)ccc4o3)c(O)c2)cc1OC,?,6,19%,?,20%
O=C(COC(=O)c1ccc(Br)o1)Nc1cccc(S(=O)(=O)N2CCCCCC2)c1,-23%,41,-23%,-15%,0%
Cn1c(=O)c2sccc2n2c(CCC(=O)NCc3ccccc3)nnc12,-13%,·,·,4%,·
Cc1cc(C)nc(NN=CC2=C(N3CCOCC3)/C(=C/c3ccc(Cl)cc3)CC2)n1,8.2µM*,-27,-18%,12µM*,?
CC(C)C(O)(C#CCN1CCCCCC1)c1ccccc1 (stereo unspecified),?,-4,6%,3%,?
Cc1cc(NC(=O)CSc2c3c(nc4ccccc24)CCC3)no1,?,-7,?,?,-22%
CCn1nnnc1SCC(=O)N(C)C1CCS(=O)(=O)C1 (stereo unspecified),-8%,-15,6%,-7%,0%
COCCCNC(=O)C[C@H]1C[C@H](C(=O)N(C(C)C)C(C)C)[C@@]2(C)c3[nH]c4cc(-c5ccco5)ccc4c3CCN2C1=O,23µM*,?,1%,16µM*,-3%
CCOc1ccc(NC(=O)CSc2cn(CC(=O)N3CCCCCC3)c3ccccc23)cc1,?,·,·,23µM*,·
CCOC(=O)C(=O)NNc1ccc(F)cc1,0%,-14,8.2µM*,18%,12µM*
CCn1cc([N+](=O)[O-])c(C(=O)Nc2c(C)nn(Cc3c(F)c(F)c(F)c(F)c3F)c2C)n1,-30%,-11,-1%,?,1%
Cc1c(O)ccc2c1OC(C)(C)CC2,4µM*,·,15%,5.6µM*,14%
OC(c1ccc(Cl)c(F)c1)c1ncc(-c2ccccc2F)[nH]1 (stereo unspecified),?,46,?,16µM*,?
SMILES,TDP1 cell noCPT,IL1B secr inh,HT1080 IDH1KD tx,DT40 TDP1 CPT,HT1080-NT tox
Cc1[nH]nc(C(=O)NN=Cc2ccccc2Cl)c1N=NN(C)C,6.5µM*,-12,23µM*,9.2µM*,21µM*
N#Cc1ccc(-c2c(-c3ccccc3)ncc3cc(F)ccc23)cc1,16µM*,-2,-10%,10µM*,-22%
O=c1[nH]cnc2c1c(-c1ccccc1)cn2-c1cccc(Cl)c1,?,-7,-1%,?,-7%
O=C(CCNc1ccc(Cc2ccncc2)cc1)c1cccc([N+](=O)[O-])c1,16µM*,-109*,?,18µM*,-6%
CCCc1nn2c(=O)cc(COC(=O)c3ccccc3NC(=O)c3ccc(Cl)cc3)nc2s1,?,·,·,-23%,·
Cc1ccc(S(=O)(=O)N2C[C@H]3n4c(=O)ccc(=O)n4C[C@H](OC(=O)NCc4ccco4)[C@@]3(O)C2)cc1,?,-54*,-16%,?,-9%
CCC(Cc1ccccc1)NS(=O)(=O)c1c(C)nc2sccn2c1=O (stereo unspecified),3%,6,6%,-9%,-12%
COc1ccc(Cc2nc(C(=O)Nc3ccccc3)cs2)cc1,?,-54*,-16%,-10%,?
COC(=O)c1ccc(NC(=O)CC2C(=O)N(c3ccccc3)C(=O)N2Cc2cccs2)cc1 (stereo unspecified),18µM*,·,·,16µM*,·
CC(=NNC(=O)c1ccncc1)c1cccc(Br)c1,-10%,-16,7%,0%,9%
CCN(CC)C(=O)NCc1c(C)cc(C)cc1C,-2%,18,?,9%,10%
COC(=O)c1cc2sc(Cl)cc2n1CC(=O)Nc1cc(C)cc(C)c1,?,·,·,21µM*,·
Cc1nn(C)c(C)c1CN(C)S(=O)(=O)c1ccc2ccccc2c1,1.3µM*,-14,2µM*,2.2µM*,-13%
O=C(COC(=O)c1nc(Cl)ccc1Cl)Nc1cccc(S(=O)(=O)N2CCOCC2)c1,0%,2,0%,-14%,-3%
CC(C)CC(=O)Nc1c(C(=O)N2CCN(c3ccccc3F)CC2)oc2ccccc12,10µM*,·,·,13µM*,·
COc1ccc(CCN(C)Cc2ccc(C(=O)Nc3ccccc3)cc2)cc1OC,?,?,-19%,?,1%
O=C(Nc1cccc(S(=O)(=O)N2CCCC2)c1)c1cc(-c2ccccn2)nc2ccccc12,21µM*,?,-6%,23µM*,-27%
CCOC(=O)[C@]12CCCC=C1N(Cc1ccc(Cl)cc1Cl)C(=O)[C@H](CC(=O)N1CCSCC1)C2,-25%,3,5%,-3%,19%
CCN(CC(=O)Nc1c(F)cccc1F)C(=O)CCCSc1nc2ccccc2[nH]1,-23%,-12,2%,-16%,9%
c1ccc(N2CCN(c3ncnc4c3oc3ccccc34)CC2)cc1,?,-9,7%,?,9%
CCOC(=O)CCc1nc2ccccc2[nH]1,-10%,16,17%,9%,4%
